# Test results reported in the supplement of paper PMC4466140.
# Biological target: AgAbp1
# Test: SPOT peptide array binding signal intensity (averaged, normalized) (arbitrary units (background-subtracted, floor 0; scale differs between SH3 domains)); higher = stronger binding of the SH3 domain to the peptide
# Procedure, shortened: (§1)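 Detection of bound protein relied on anti-GST antibody, an HRP anti-mouse secondary and luminol, with imaging and quantification in Genespotter. The bound protein was GST-fused SH3 domains from four yeast species, incubated at 10 μg/ml overnight at 4°C in TBS-based blocking buffer on cellulose membranes carrying synthetic 15-mer peptides with cysteines replaced by serines. Binding signal is normalized, background-subtracted spot intensity averaged over replicates, in arbitrary units that differ between domains.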
row,Binder,SPOT peptide array binding signal intensity
1,SRSKPLPLTPNSKYN,197

# Biological target: AgBbc1
# Test: as above
# Procedure, shortened: as §1
row,Binder,SPOT peptide array binding signal intensity
1,SRSKPLPLTPNSKYN,15.2

# Biological target: AgBem1-D1
# Test: as above
# Procedure, shortened: as §1
row,Binder,SPOT peptide array binding signal intensity
1,SRSKPLPLTPNSKYN,16

# Biological target: AgBzz1-D1
# Test: as above
# Procedure, shortened: as §1
row,Binder,SPOT peptide array binding signal intensity
1,SRSKPLPLTPNSKYN,195

# Biological target: AgBzz1-D2
# Test: as above
# Procedure, shortened: as §1
row,Binder,SPOT peptide array binding signal intensity
1,SRSKPLPLTPNSKYN,111

# Biological target: AgCyk3
# Test: as above
# Procedure, shortened: as §1
row,Binder,SPOT peptide array binding signal intensity
1,SRSKPLPLTPNSKYN,1

# Biological target: AgFus1
# Test: as above
# Procedure, shortened: as §1
row,Binder,SPOT peptide array binding signal intensity
1,SRSKPLPLTPNSKYN,6.5

# Biological target: AgHof1
# Test: as above
# Procedure, shortened: as §1
row,Binder,SPOT peptide array binding signal intensity
1,SRSKPLPLTPNSKYN,24.2

# Biological target: AgHse1
# Test: as above
# Procedure, shortened: as §1
row,Binder,SPOT peptide array binding signal intensity
1,SRSKPLPLTPNSKYN,10.5

# Biological target: AgLsb1
# Test: as above
# Procedure, shortened: as §1
row,Binder,SPOT peptide array binding signal intensity
1,SRSKPLPLTPNSKYN,1

# Biological target: AgLsb4
# Test: as above
# Procedure, shortened: as §1
row,Binder,SPOT peptide array binding signal intensity
1,SRSKPLPLTPNSKYN,9

# Biological target: AgMyo5
# Test: as above
# Procedure, shortened: as §1
row,Binder,SPOT peptide array binding signal intensity
1,SRSKPLPLTPNSKYN,≤ 0

# Biological target: AgNbp2
# Test: as above
# Procedure, shortened: as §1
row,Binder,SPOT peptide array binding signal intensity
1,SRSKPLPLTPNSKYN,8.5

# Biological target: AgRvs167
# Test: as above
# Procedure, shortened: as §1
row,Binder,SPOT peptide array binding signal intensity
1,SRSKPLPLTPNSKYN,1.67

# Biological target: AgSho1
# Test: as above
# Procedure, shortened: as §1
row,Binder,SPOT peptide array binding signal intensity
1,SRSKPLPLTPNSKYN,3200

# Biological target: AgSla1-D1-D2
# Test: as above
# Procedure, shortened: as §1
row,Binder,SPOT peptide array binding signal intensity
1,SRSKPLPLTPNSKYN,21.5

# Biological target: AgSla1-D3
# Test: as above
# Procedure, shortened: as §1
row,Binder,SPOT peptide array binding signal intensity
1,SRSKPLPLTPNSKYN,8.5

# Biological target: CaAbp1-D1
# Test: as above
# Procedure, shortened: as §1
row,Binder,SPOT peptide array binding signal intensity
1,SRSKPLPLTPNSKYN,64

# Biological target: CaAbp1-D2
# Test: as above
# Procedure, shortened: as §1
row,Binder,SPOT peptide array binding signal intensity
1,SRSKPLPLTPNSKYN,249

# Biological target: CaBbc1
# Test: as above
# Procedure, shortened: as §1
row,Binder,SPOT peptide array binding signal intensity
1,SRSKPLPLTPNSKYN,30

# Biological target: CaBem1-D1
# Test: as above
# Procedure, shortened: as §1
row,Binder,SPOT peptide array binding signal intensity
1,SRSKPLPLTPNSKYN,29.5

# Biological target: CaBzz1-D1
# Test: as above
# Procedure, shortened: as §1
row,Binder,SPOT peptide array binding signal intensity
1,SRSKPLPLTPNSKYN,384

# Biological target: CaBzz1-D2
# Test: as above
# Procedure, shortened: as §1
row,Binder,SPOT peptide array binding signal intensity
1,SRSKPLPLTPNSKYN,162

# Biological target: CaCyk3
# Test: as above
# Procedure, shortened: as §1
row,Binder,SPOT peptide array binding signal intensity
1,SRSKPLPLTPNSKYN,4

# Biological target: CaFus1
# Test: as above
# Procedure, shortened: as §1
row,Binder,SPOT peptide array binding signal intensity
1,SRSKPLPLTPNSKYN,83

# Biological target: CaHof1
# Test: as above
# Procedure, shortened: as §1
row,Binder,SPOT peptide array binding signal intensity
1,SRSKPLPLTPNSKYN,≤ 0

# Biological target: CaHse1
# Test: as above
# Procedure, shortened: as §1
row,Binder,SPOT peptide array binding signal intensity
1,SRSKPLPLTPNSKYN,8.25

# Biological target: CaLsb1
# Test: as above
# Procedure, shortened: as §1
row,Binder,SPOT peptide array binding signal intensity
1,SRSKPLPLTPNSKYN,0.5

# Biological target: CaLsb4
# Test: as above
# Procedure, shortened: as §1
row,Binder,SPOT peptide array binding signal intensity
1,SRSKPLPLTPNSKYN,10.5

# Biological target: CaMyo5
# Test: as above
# Procedure, shortened: as §1
row,Binder,SPOT peptide array binding signal intensity
1,SRSKPLPLTPNSKYN,10

# Biological target: CaNbp2
# Test: as above
# Procedure, shortened: as §1
row,Binder,SPOT peptide array binding signal intensity
1,SRSKPLPLTPNSKYN,19.5

# Biological target: CaRvs167
# Test: as above
# Procedure, shortened: as §1
row,Binder,SPOT peptide array binding signal intensity
1,SRSKPLPLTPNSKYN,6.17

# Biological target: CaRvs167-3
# Test: as above
# Procedure, shortened: as §1
row,Binder,SPOT peptide array binding signal intensity
1,SRSKPLPLTPNSKYN,2.75

# Biological target: CaSho1
# Test: as above
# Procedure, shortened: as §1
row,Binder,SPOT peptide array binding signal intensity
1,SRSKPLPLTPNSKYN,3190

# Biological target: CaSla1-D1-D2
# Test: as above
# Procedure, shortened: as §1
row,Binder,SPOT peptide array binding signal intensity
1,SRSKPLPLTPNSKYN,1430

# Biological target: CaSla1-D3
# Test: as above
# Procedure, shortened: as §1
row,Binder,SPOT peptide array binding signal intensity
1,SRSKPLPLTPNSKYN,1.5

# Biological target: ScAbp1
# Test: as above
# Procedure, shortened: as §1
row,Binder,SPOT peptide array binding signal intensity
1,SRSKPLPLTPNSKYN,332

# Biological target: ScBbc1
# Test: as above
# Procedure, shortened: as §1
row,Binder,SPOT peptide array binding signal intensity
1,SRSKPLPLTPNSKYN,2.5

# Biological target: ScBem1-D1
# Test: as above
# Procedure, shortened: as §1
row,Binder,SPOT peptide array binding signal intensity
1,SRSKPLPLTPNSKYN,8

# Biological target: ScBzz1-D1
# Test: as above
# Procedure, shortened: as §1
row,Binder,SPOT peptide array binding signal intensity
1,SRSKPLPLTPNSKYN,98.5

# Biological target: ScBzz1-D2
# Test: as above
# Procedure, shortened: as §1
row,Binder,SPOT peptide array binding signal intensity
1,SRSKPLPLTPNSKYN,89

# Biological target: ScCyk3
# Test: as above
# Procedure, shortened: as §1
row,Binder,SPOT peptide array binding signal intensity
1,SRSKPLPLTPNSKYN,5

# Biological target: ScFus1
# Test: as above
# Procedure, shortened: as §1
row,Binder,SPOT peptide array binding signal intensity
1,SRSKPLPLTPNSKYN,8

# Biological target: ScHof1
# Test: as above
# Procedure, shortened: as §1
row,Binder,SPOT peptide array binding signal intensity
1,SRSKPLPLTPNSKYN,≤ 0

# Biological target: ScHse1
# Test: as above
# Procedure, shortened: as §1
row,Binder,SPOT peptide array binding signal intensity
1,SRSKPLPLTPNSKYN,30

# Biological target: ScLsb1
# Test: as above
# Procedure, shortened: as §1
row,Binder,SPOT peptide array binding signal intensity
1,SRSKPLPLTPNSKYN,≤ 0

# Biological target: ScLsb2
# Test: as above
# Procedure, shortened: as §1
row,Binder,SPOT peptide array binding signal intensity
1,SRSKPLPLTPNSKYN,1

# Biological target: ScLsb3
# Test: as above
# Procedure, shortened: as §1
row,Binder,SPOT peptide array binding signal intensity
1,SRSKPLPLTPNSKYN,≤ 0

# Biological target: ScLsb4
# Test: as above
# Procedure, shortened: as §1
row,Binder,SPOT peptide array binding signal intensity
1,SRSKPLPLTPNSKYN,12

# Biological target: ScMyo3
# Test: as above
# Procedure, shortened: as §1
row,Binder,SPOT peptide array binding signal intensity
1,SRSKPLPLTPNSKYN,≤ 0

# Biological target: ScMyo5
# Test: as above
# Procedure, shortened: as §1
row,Binder,SPOT peptide array binding signal intensity
1,SRSKPLPLTPNSKYN,2

# Biological target: ScNbp2
# Test: as above
# Procedure, shortened: as §1
row,Binder,SPOT peptide array binding signal intensity
1,SRSKPLPLTPNSKYN,20

# Biological target: ScPex13
# Test: as above
# Procedure, shortened: as §1
row,Binder,SPOT peptide array binding signal intensity
1,SRSKPLPLTPNSKYN,39

# Biological target: ScRvs167
# Test: as above
# Procedure, shortened: as §1
row,Binder,SPOT peptide array binding signal intensity
1,SRSKPLPLTPNSKYN,2.33

# Biological target: ScSho1
# Test: as above
# Procedure, shortened: as §1
row,Binder,SPOT peptide array binding signal intensity
1,SRSKPLPLTPNSKYN,3960

# Biological target: ScSla1-D1-D2
# Test: as above
# Procedure, shortened: as §1
row,Binder,SPOT peptide array binding signal intensity
1,SRSKPLPLTPNSKYN,156

# Biological target: ScSla1-D3
# Test: as above
# Procedure, shortened: as §1
row,Binder,SPOT peptide array binding signal intensity
1,SRSKPLPLTPNSKYN,28.2

# Biological target: SpAbp1-D1
# Test: as above
# Procedure, shortened: as §1
row,Binder,SPOT peptide array binding signal intensity
1,SRSKPLPLTPNSKYN,872

# Biological target: SpBbc1
# Test: as above
# Procedure, shortened: as §1
row,Binder,SPOT peptide array binding signal intensity
1,SRSKPLPLTPNSKYN,6.5

# Biological target: SpBzz1-D1
# Test: as above
# Procedure, shortened: as §1
row,Binder,SPOT peptide array binding signal intensity
1,SRSKPLPLTPNSKYN,578

# Biological target: SpBzz1-D2
# Test: as above
# Procedure, shortened: as §1
row,Binder,SPOT peptide array binding signal intensity
1,SRSKPLPLTPNSKYN,1.25

# Biological target: SpCyk3
# Test: as above
# Procedure, shortened: as §1
row,Binder,SPOT peptide array binding signal intensity
1,SRSKPLPLTPNSKYN,5

# Biological target: SpHof1
# Test: as above
# Procedure, shortened: as §1
row,Binder,SPOT peptide array binding signal intensity
1,SRSKPLPLTPNSKYN,1490

# Biological target: SpHof1-2
# Test: as above
# Procedure, shortened: as §1
row,Binder,SPOT peptide array binding signal intensity
1,SRSKPLPLTPNSKYN,1710

# Biological target: SpHof1-3
# Test: as above
# Procedure, shortened: as §1
row,Binder,SPOT peptide array binding signal intensity
1,SRSKPLPLTPNSKYN,1310

# Biological target: SpHse1
# Test: as above
# Procedure, shortened: as §1
row,Binder,SPOT peptide array binding signal intensity
1,SRSKPLPLTPNSKYN,37.5

# Biological target: SpLsb1
# Test: as above
# Procedure, shortened: as §1
row,Binder,SPOT peptide array binding signal intensity
1,SRSKPLPLTPNSKYN,1

# Biological target: SpLsb4
# Test: as above
# Procedure, shortened: as §1
row,Binder,SPOT peptide array binding signal intensity
1,SRSKPLPLTPNSKYN,17

# Biological target: SpMyo1
# Test: as above
# Procedure, shortened: as §1
row,Binder,SPOT peptide array binding signal intensity
1,SRSKPLPLTPNSKYN,10.5

# Biological target: SpNbp2
# Test: as above
# Procedure, shortened: as §1
row,Binder,SPOT peptide array binding signal intensity
1,SRSKPLPLTPNSKYN,11

# Biological target: SpPex13
# Test: as above
# Procedure, shortened: as §1
row,Binder,SPOT peptide array binding signal intensity
1,SRSKPLPLTPNSKYN,5

# Biological target: SpRvs167
# Test: as above
# Procedure, shortened: as §1
row,Binder,SPOT peptide array binding signal intensity
1,SRSKPLPLTPNSKYN,12.3

# Biological target: SpSla1-D1-D2
# Test: as above
# Procedure, shortened: as §1
row,Binder,SPOT peptide array binding signal intensity
1,SRSKPLPLTPNSKYN,844

# Biological target: SpSla1-D3
# Test: as above
# Procedure, shortened: as §1
row,Binder,SPOT peptide array binding signal intensity
1,SRSKPLPLTPNSKYN,0.5
